Records with an inconclusive call do not appear. Entries that show only a call come without a potency. Calls of active or inactive are those of the source. The call rests on the fitted dose curve; in most records, active means well fitted cell-killing curve with a large enough effect; inconclusive means small, poorly fitted or top-dose-only effect; inactive means no such curve, though single readings can be large or run the other way.
Potency means the concentration at half of the fitted maximal effect.

The assay is described as follows: qHTS of pediatric cancer cell lines to identify multiple opportunities for drug repurposing: Primary screen for NB-EBc1 cells (AID 1347095). To be noted: NB-EBc1 neuroblastoma viability, CellTiter-Glo luminescence, 48 h; series mostly up to 46 µM. The source says:
Drug repurposing or repositioning has been offered as a strategy for drug development in oncology programs. This approach has special potential for childhood cancers and other rare or orphan diseases, where the expected return on new drug development has been a disincentive to pharmaceuticals. […] In this project we exploit the poly-pharmacology of drugs to discover new indications via phenotypic screening of a panel of 19 well-characterized cell lines derived from solid tumors seen in children and adolescents. The goal is to identify approved drugs with previously unrecognized anticancer properties that has the potential to reveal new mechanisms and biological processes involved in carcinogenesis or drug resistance. We employed a titration-based paradigm (quantitative high-throughput screening or qHTS), where all compounds were tested at multiple concentrations for their effect on cell viability. Concentration-response curves (CRCs) were derived directly from the primary screen, and both potency and efficacy values were used to identify compounds with robust bioactivity profiles. We screened the NIH Chemical Genomics Center (NCGC) Pharmaceutical Collection (NPC) and Mechanism Interrogation Plate (MIPE) small molecule collections of approved and investigational compounds against these cell lines; and measured metabolically active cells after 48 hours of compound treatment as a proxy for cell viability. […] Assay Submitter: Nathalia J. Martinez, National Center for Advancing Translational Sciences, National Institutes of Health, Rockville, MD, USA; email: natalia.martinez@nih.gov Shen, M et al. Quantitative high-throughput phenotypic screening of pediatric cancer cell lines identifies multiple opportunities for drug repurposing. Oncotarget 2017 Dec 19;9(4):4758-4772. PMID 29435139.
The cells were obtained from University of North Carolina (UNC), Pediatric Preclinical Testing Program (PPT), and Coriell Institute (CI). qHTS cell viability assay: Cells were assayed in growth media at a density of 500-1,000 cells/well. Five microliters of cells were dispensed into 1,536-well, white, solid-bottom, TC-treated plates (Greiner Bio One) using a multidrop dispenser and incubated at 37 degrees C, 5% CO2, under a humidified atmosphere for 5 hours. Twenty-three nanoliters of compounds and controls (neutral control DMSO or positive control bortezomib at final concentration of 2.3 µM) were subsequently transferred by Kalypsys pintool. For primary screens, the MIPE collection was tested at 11-point dilutions (final concentrations range from 0.78 nM to 46 µM) and the NPC collection at 8-point dilutions (final concentrations range from 0.59 nM to 46 µM). Compounds tested in follow-up screens were assayed at 11-point dilutions. Cells were incubated for 48 hours, followed by addition of 3 µL of CellTiter-Glo (Promega). After a 15 min incubation at room temperature, samples were analyzed for luminescence intensity using a ViewLux High-throughput CCD imager equipped with clear filters.
(In qHTS, concentration-response curves come from the screen itself.)
As for `CCN(CC)CCOCCOC(=O)C1(c2ccccc2)CCCC1`, the Potency entry was “inactive”.

Regarding `O=C1CC2(CCCC2)CC(=O)N1CCCCN1CCN(c2ncccn2)CC1`, the Potency entry was “inactive”. As for `CCN1CCC[C@H]1CNC(=O)c1c(O)c(Cl)cc(Cl)c1OC`, the Potency entry was “inactive”.

Take `CN(C)CCN(Cc1cccs1)c1ccccn1`: the Potency entry is “inactive”. For `OCCN1CCN(CC/C=C2/c3ccccc3Sc3ccc(C(F)(F)F)cc32)CC1`, the Potency entry is “inactive”. For the compound `COc1ccc([C@@H]2Sc3ccccc3N(CCN(C)C)C(=O)[C@@H]2OC(C)=O)cc1`, the Potency entry was “inactive”.

Turning to `CN(C)CC[C@@H](c1ccc(Br)cc1)c1ccccn1`, the Potency entry is “inactive”. Regarding `Cc1nnc(SCC2=C(C(=O)O)N3C(=O)[C@@H](NC(=O)Cn4cnnn4)[C@H]3SC2)s1`, the Potency result is “inactive”. `CN/C(=C\[N+](=O)[O-])NCCSCc1ccc(CN(C)C)o1`: the Potency entry was “inactive”.

For `CN1CCN(C2=Nc3ccccc3Oc3ccc(Cl)cc32)CC1`, the Potency entry is “inactive”. The value for `Cc1cc(C)c(/C=C2\C(=O)Nc3ccccc32)[nH]1` was “inactive”. As for `O=c1[nH]c(=O)n([C@H]2C[C@H](O)[C@@H](CO)O2)cc1Br`, the Potency result is “inactive”. Turning to `CNC1(C)C2CCC(C2)C1(C)C` (stereo not given), the Potency entry was “inactive”. Consider `C[C@]12C=CC(=O)C=C1CC[C@H]1[C@@H]3C[C@@H](O)[C@](O)(C(=O)CO)[C@@]3(C)C[C@H](O)[C@@]12F`, for which the Potency entry is “inactive”. For `CCn1ccnc1CC1COc2ccccc2O1` (stereo not given), the Potency result is “inactive”.

With `CCN(CC)CCCN(c1ccccc1)C1Cc2ccccc2C1`, the Potency result was “inactive”. Turning to `C=CCc1ccccc1OCC(O)CNC(C)C` (stereo not given), the Potency entry was “inactive”. As for `NC(=O)N1c2ccccc2C=Cc2ccccc21`, the Potency result is “inactive”. For the compound `NC(=O)c1cn(Cc2c(F)cccc2F)nn1`, the Potency entry was “inactive”. As to `CN(C)CC/C=C1\c2ccccc2COc2ccccc21`, the Potency entry was “inactive”. As for `c1ccc2c(c1)CCCC2C1=NCCN1` (stereo not given), the Potency result was “inactive”. For `NC/C=C/C(=O)O`, the Potency entry is “inactive”. For the compound `COCCc1ccc(OCC(O)CNC(C)C)cc1` (stereo not given), the Potency entry is “inactive”. As to `CN(C)C/C=C(/c1ccc(Br)cc1)c1cccnc1`, the Potency entry was “inactive”. For the compound `CN=C(NC#N)NCCSCc1nc[nH]c1C`, the Potency result is “inactive”.

In the case of `NC1=NCC2c3ccccc3Cc3ccccc3N12` (stereo not given), the Potency result is “inactive”.

In the case of `Cc1ccc(=O)n(-c2ccccc2)c1`, the Potency entry was “inactive”. Turning to `CCOC(=O)C1=C(C)NC(C)=C(C(=O)OC)C1c1cccc(Cl)c1Cl` (stereo not given), the Potency result is “inactive”. `CCN(CC)CCNC(=O)c1cc(S(C)(=O)=O)ccc1OC`: the Potency entry is “inactive”. The value for `O=C(O)CN(CCN(CC(=O)O)CC(=O)O)CCN(CC(=O)O)CC(=O)O` was “inactive”; that for `C[N+](C)(C)CCOC(N)=O` was “inactive”; that for `CCCOc1ccccc1-c1nc2n[nH]nc2c(=O)[nH]1` was “inactive”.

For the compound `NC(=O)c1ncn([C@@H]2O[C@H](CO)[C@@H](O)[C@H]2O)c1O`, the Potency entry is “inactive”. Consider `C[C@H](CS)C(=O)N1CCC[C@H]1C(=O)O`, for which the Potency entry is “inactive”. As to `CCc1c(C)[nH]c2c1C(=O)C(CN1CCOCC1)CC2` (stereo not given), the Potency result is “inactive”. The value for `OC(CCN1CCCCC1)(c1ccccc1)C1CCCCC1` (stereo not given) was “inactive”; that for `C[n+]1cc2c3c(ccc2c2ccc4cc5c(cc4c21)OCO5)OCO3` was 1.03 µM (active). Take `C[C@]12CC[C@@H]3c4ccc(O)cc4C[C@@H](CCCCCCCCCS(=O)CCCC(F)(F)C(F)(F)F)[C@H]3[C@@H]1CC[C@@H]2O` (stereo not given in full): the Potency entry was “inactive”. Take `CCN(CC)CC(=O)Nc1c(C)cccc1C`: the Potency result was “inactive”. For `CCn1nc(C(=O)O)c(=O)c2cc3c(cc21)OCO3`, the Potency entry is “inactive”.

For the origin of these results see PubChem BioAssay (NCATS).
